A number with no mark means an inactive call. Records with an inconclusive call do not appear. Entries that show only a call come without a potency. Calls of active or inactive are those of the source. The call rests on the fitted dose curve; in most records, active means well fitted curve in the direction sought with a large enough effect in the repeat runs; inconclusive means weak or mixed curves; inactive means no such curve, though single readings can be large; an effect the other way counts as inactive or inconclusive.
Assays:
[1] = A CellTox Green Cytotoxicity Assay to monitor cytotoxicity in HepG2 cells - 8 hour (AID 1224890); further: nearly all actives have a fitted effect of over 45% in size
How it was run: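 Continuous culture of HepG2 cells with a membrane-impermeant DNA dye; rising fluorescence marks dead cells. Compound exposure lasted up to 40 h at 37 C, with reads every 8 h from 0 h.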

[2] = qHTS assay to identify small molecule antagonists of the estrogen receptor alpha (ER-alpha) signaling pathway using the BG1 cell line in the presence of 0.1 nM 17-beta-estradiol - cell viability counter screen (AID 1259241); further: nearly all actives have a fitted effect of over 40% in size
How it was run: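 Live-cell protease activity (CellTiter-Fluor fluorescence, 30 min) was read in the same wells after VM7Luc4E2 cells had been exposed to compounds with 0.1 nM 17beta-estradiol for 22 hr at 37C.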

[3] = qHTS assay to identify small molecule antagonists of the androgen receptor (AR) signaling pathway using the MDA cell line in the presence of 0.5 nM R1881 - cell viability counter screen (AID 1259242); further: nearly all actives have a fitted effect of over 45% in size
How it was run: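 Fluorescence from CellTiter-Fluor, which reports protease activity of live cells, was read 30 min after reagent addition to MDA-kb2 cells that had been incubated 16 hr with compound and 0.5 nM R1881.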

[4] = biological target: Estrogen receptor (Homo sapiens) (UniProt P03372); experiment: qHTS assay to identify small molecule antagonists of the estrogen receptor alpha (ER-alpha) signaling pathway using the BG1 cell line in the presence of 0.1 nM 17-beta-estradiol (AID 1259244); further: nearly all actives have a fitted effect of over 50% in size
Estrogen receptor (Homo sapiens), sequence (P03372 whole entry, looked up): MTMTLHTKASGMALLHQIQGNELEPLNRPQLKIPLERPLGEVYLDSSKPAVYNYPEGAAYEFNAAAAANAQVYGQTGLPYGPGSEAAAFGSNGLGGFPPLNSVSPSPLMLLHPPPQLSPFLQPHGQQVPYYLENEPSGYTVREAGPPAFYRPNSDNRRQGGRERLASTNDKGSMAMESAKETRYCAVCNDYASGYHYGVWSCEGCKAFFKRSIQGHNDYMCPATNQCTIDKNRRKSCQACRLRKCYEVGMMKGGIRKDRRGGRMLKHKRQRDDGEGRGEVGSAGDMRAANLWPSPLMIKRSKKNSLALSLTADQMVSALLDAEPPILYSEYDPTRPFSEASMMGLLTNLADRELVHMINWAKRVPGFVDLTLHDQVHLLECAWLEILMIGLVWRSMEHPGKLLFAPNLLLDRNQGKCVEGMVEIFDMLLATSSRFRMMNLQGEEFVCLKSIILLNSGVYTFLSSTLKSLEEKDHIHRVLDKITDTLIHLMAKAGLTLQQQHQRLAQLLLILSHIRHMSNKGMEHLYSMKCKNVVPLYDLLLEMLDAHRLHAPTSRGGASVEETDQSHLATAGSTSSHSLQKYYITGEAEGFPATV
How it was run: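 Quantitative high-throughput screen in VM7Luc4E2 cells: compound plus 0.1 nM E2 (final), 22 h, 37C, 5% CO2; ONE-Glo added, 30 min room temperature, luminescence measured.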

[5] = qHTS assay to identify small molecule HDAC inhibitors (AID 1259364); further: nearly all actives have a fitted effect of over 45% in size; further: potency means the concentration at half of the fitted maximal effect; on activity change, negative = inhibition: top concentration of the series differs between compounds
How it was run: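 Endogenous HDAC class I/II activity was measured in wild-type HCT-116 cells by HDAC-Glo luminescence after 2 h compound treatment.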

[6] = qHTS assay to identify small molecule agonists of the sonic hedgehog signaling (Shh) pathway - cell viability counter screen (AID 1259366); further: nearly all actives have a fitted effect of over 50% in size
How it was run: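 CellTiter-Fluor fluorescence read-out, 1 hr at 37C, added after 23hr compound exposure. Cells: 3T3 Gli1-Luc, an NIH/3T3 clone with stably integrated Gli1-Luc reporter, plated 4hr before compound.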

[7] = qHTS assay to identify small molecule antagonists of the sonic hedgehog signaling (Shh) pathway - cell viability counter screen (AID 1259367); further: nearly all actives have a fitted effect of over 55% in size
How it was run: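 NIH/3T3-derived Gli1-Luc reporter cells (2,000 per well) rested 4 hr at 37 C, then received DMSO compounds plus conditioned medium. After 23 hr of treatment, CellTiter-Fluor was added for 1 hr at 37C and fluorescence read.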

[8] = qHTS assay to identify small molecule HDAC inhibitors - cell viability counter screen (AID 1259365); further: series mostly up to about 92 µM; nearly all actives have a fitted effect of over 50% in size
How it was run: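 HCT-116 (wild type), 1,500 cells/well, overnight 37C/5% CO2; compound in DMSO 2hr; CellTiter-Glo 30min RT; luminescence read.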

[9] = biological target: Androgen receptor (Homo sapiens) (UniProt P10275); experiment: qHTS assay to identify small molecule antagonists of the androgen receptor (AR) signaling pathway using the MDA cell line in the presence of 0.5 nM R1881 (AID 1259243); further: nearly all actives have a fitted effect of over 50% in size; further: potency means the concentration at half of the fitted maximal effect
Androgen receptor (Homo sapiens), sequence (P10275 whole entry, looked up): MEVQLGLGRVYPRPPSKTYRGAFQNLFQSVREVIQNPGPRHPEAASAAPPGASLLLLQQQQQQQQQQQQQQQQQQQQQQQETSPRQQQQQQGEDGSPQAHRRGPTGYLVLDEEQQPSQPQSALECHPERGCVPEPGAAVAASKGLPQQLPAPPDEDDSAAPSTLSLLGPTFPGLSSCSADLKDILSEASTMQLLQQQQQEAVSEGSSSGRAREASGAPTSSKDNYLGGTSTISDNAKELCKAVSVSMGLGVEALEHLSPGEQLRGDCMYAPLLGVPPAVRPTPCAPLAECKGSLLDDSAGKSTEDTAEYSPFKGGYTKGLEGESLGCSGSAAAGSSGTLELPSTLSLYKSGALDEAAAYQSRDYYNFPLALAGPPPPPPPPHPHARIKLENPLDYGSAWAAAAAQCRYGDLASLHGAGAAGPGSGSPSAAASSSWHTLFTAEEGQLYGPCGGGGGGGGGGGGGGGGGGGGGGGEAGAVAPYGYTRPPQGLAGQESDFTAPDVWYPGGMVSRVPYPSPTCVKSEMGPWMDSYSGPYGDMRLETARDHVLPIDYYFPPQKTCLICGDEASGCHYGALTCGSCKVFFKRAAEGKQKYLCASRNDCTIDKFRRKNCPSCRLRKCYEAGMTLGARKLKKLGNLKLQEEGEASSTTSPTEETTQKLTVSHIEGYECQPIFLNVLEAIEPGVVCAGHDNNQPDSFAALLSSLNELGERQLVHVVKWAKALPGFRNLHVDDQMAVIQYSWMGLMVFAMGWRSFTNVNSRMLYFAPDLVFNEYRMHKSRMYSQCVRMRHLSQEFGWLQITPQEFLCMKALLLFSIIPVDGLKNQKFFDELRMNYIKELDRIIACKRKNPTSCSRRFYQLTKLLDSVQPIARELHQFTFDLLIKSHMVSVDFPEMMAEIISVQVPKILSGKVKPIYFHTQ
How it was run: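 Inhibition of R1881 (0.5 nM final) induced reporter signal was measured in human MDA-kb2 cells; note the MMTV promoter also responds to GR. Exposure lasted 16 hr at 37C.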

## NCCN1CCNC1=O
[1]
  Potency: inactive
[2]
  outcome: inactive
[3]
  outcome: inactive
[4]
  outcome: inactive
[5]
  Potency: inactive
[6]
  Potency: inactive
[7]
  outcome: inactive

## CCCCC1CCCCC(=O)O1 (stereo not given)
[1]
  Potency: inactive
[2]
  outcome: inactive
[3]
  outcome: inactive
[4]
  outcome: inactive
[5]
  Potency: inactive
[8]
  outcome: inactive
[6]
  Potency: inactive
[7]
  outcome: inactive

## CC(C)c1cccc(O)c1
[1]
  Potency: inactive
[2]
  outcome: inactive
[3]
  outcome: inactive
[4]
  outcome: inactive
[5]
  Potency: inactive
[8]
  outcome: inactive
[7]
  outcome: inactive

## c1ccc(CCCc2ccccn2)cc1
[1]
  Potency: inactive
[2]
  outcome: inactive
[3]
  outcome: inactive
[4]
  outcome: inactive
[5]
  Potency: 4.33 µM (active)
[6]
  Potency: inactive
[7]
  outcome: inactive

## CC(C)(C)C(=O)/C=C/c1ccc(Cl)cc1
[1]
  Potency: inactive
[2]
  outcome: inactive
[3]
  outcome: inactive
[4]
  outcome: inactive
[5]
  Potency: inactive
[8]
  outcome: inactive
[7]
  outcome: inactive

## Fc1ccccc1-c1ccccc1
[1]
  Potency: inactive
[2]
  outcome: inactive
[3]
  outcome: inactive
[4]
  outcome: inactive
[5]
  Potency: inactive
[8]
  outcome: inactive
[7]
  outcome: inactive

## NC(=S)Nc1cccc2ccccc12
[1]
  cytotoxicity increase: 0.879% [at 6.97 µM]
[2]
  activity change, negative = cytotoxicity: 7.82% [at 8.39 µM]
[3]
  viability change, negative = cytotoxic: 0.661% [at 8.39 µM]
[5]
  activity change, negative = inhibition: 2.32% [at 8.39 µM]
[8]
  activity change, negative = cytotoxicity: -1.1% [at 8.39 µM]
[6]
  viability change, negative = cytotoxic: -0.646% [at 8.39 µM]
[7]
  viability change, negative = cytotoxic: 0.784% [at 8.39 µM]

## COC(=O)c1ccc(C(=O)OC)c(C(=O)OC)c1
[1]
  Potency: inactive
[2]
  outcome: inactive
[3]
  outcome: inactive
[5]
  Potency: inactive
[8]
  outcome: inactive
[6]
  Potency: inactive
[7]
  outcome: inactive

## c1ccc(SCCSc2ccccc2)cc1
[1]
  Potency: inactive
[2]
  outcome: inactive
[3]
  outcome: inactive
[8]
  outcome: inactive
[6]
  Potency: inactive
[7]
  outcome: inactive

## CN(C)N=Nc1ccccc1
[1]
  Potency: inactive
[2]
  outcome: inactive
[3]
  outcome: inactive
[5]
  Potency: inactive
[8]
  outcome: inactive
[7]
  outcome: inactive

## CC1(C)OC(=O)Nc2ccc(Br)cc21
[1]
  Potency: inactive
[3]
  outcome: inactive
[9]
  Potency: 9.44 µM (active)
[4]
  outcome: inactive
[5]
  Potency: inactive
[8]
  outcome: inactive
[7]
  outcome: inactive

## C=CC(=O)OCCCCCC
[1]
  Potency: inactive
[2]
  outcome: inactive
[3]
  outcome: inactive
[5]
  Potency: inactive
[8]
  outcome: inactive
[6]
  Potency: inactive
[7]
  outcome: inactive

## CCCCNc1ccccc1
[1]
  Potency: inactive
[3]
  outcome: inactive
[9]
  Potency: inactive
[4]
  outcome: inactive
[5]
  Potency: inactive
[6]
  Potency: inactive
[7]
  outcome: inactive

Reference: PubChem BioAssay (Tox21)
